# KB-3-1 tox – KB-3-1 parental cell cytotoxicity | KB-3-1 viability, CellTiter-Glo ATP luminescence, 72 h | Potency, µM (titrated, usually from 46.1 µM), most hits filed as cytotoxic | hit rate 1.4% among 400,000 | AID 1347075; further: on the % scale 0 is the no-effect control and ±100 the full control effect; nearly all actives have a fitted effect of over 60% in size
#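 Cytotoxicity measured as CellTiter-Glo luminescence after 72 h at 37 C. Compound titrations were pinned onto drug-naive KB-3-1 parental adenocarcinoma cells grown in DMEM with 10% FBS, and normalized data fitted to concentration-response curves.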
# KB-V1 MDR tox – KB-V1 MDR subline cytotoxicity; KB-V1 MDR cells viability, CellTiter-Glo, 72 h; Potency, µM (highest dose often 46.1 µM), actives largely listed as cytotoxic; hit rate 3.4% among 400,000; AID 1347076; further: on the % scale 0 is the no-effect control and ±100 the full control effect; nearly all actives have a fitted effect of over 60% in size
#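 Cytotoxicity toward P-gp-expressing KB-V1 cells was determined as loss of CellTiter-Glo luminescence after 72 h at 37 degrees C. Compounds were tested in quantitative HTS format across a concentration range, with curves fitted to normalized data.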
# MCF10A rereplic – inducers of DNA re-replication in MCF 10A breast cells; Potency, µM (top dose mostly 46.1 µM), for the others: at the highest dose activity, positive = re-replication, most hits filed as activators; hit rate 2.9% among 350,000; AID 624296; MCF 10A DNA re-replication, Hoechst nuclear intensity, 48 h; further: % of control where 0% means no effect; nearly all actives have a fitted effect of over 50% in size
# SW480 rereplic – induces DNA re-replication in SW480 colon adenocarcinoma cells. SW480 DNA re-replication, Hoechst DNA content imaging, 48 h. Potency, µM (top dose mostly 46.1 µM), for inactives: top-dose re-replication activation, actives largely listed as activators. hit rate 1.8% among 340,000. AID 624297; further: % of control where 0% means no effect; nearly all actives have a fitted effect of over 55% in size
#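 Treated cells incubate 48 hr (37 C, 5% CO2), are stained 40 min with Hoechst, and nuclear fluorescence is enumerated; a rise in nuclei with high DNA signal marks re-replication.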
# HT1080 IDH1KD tx – HT-1080 IDH1 knockdown cell toxicity (counter line); HT-1080 IDH1 knockdown viability, ATP luminescence, 48 h; Potency, µM (highest dose often 46.1 µM), inactives show at the top dose activity, negative = toxicity, hits mostly cytotoxic; hit rate 2% among 360,000; AID 686971;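 further: 0% = DMSO wells and -100% = cell-free medium wells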
#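 Luminescent ATP read-out (CellTiter-Glo, 10 min at room temperature) after 48 h compound exposure at 37 °C gave viability of IDH1-knockdown HT-1080 cells. Activity was normalised to DMSO and cell-free wells, then fitted as concentration-response curves.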
# HT1080NT lethal – kills 2HG-producing HT-1080-NT fibrosarcoma cells; HT-1080-NT fibrosarcoma viability, CellTiter-Glo ATP luminescence, 48 h; Potency, µM (series often up to 46.1 µM), without a hit: at the top dose activity, negative = less viability, hits mostly cytotoxic; hit rate 1.6% among 360,000; AID 686970;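 further: NT is the 2HG producing partner of a matched IDH1 knockdown line; 0% = DMSO-treated cells and -100% = media-only wells without cells; nearly all actives have a fitted effect of over 55% in size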
#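 HT-1080-NT; 750 cells/well; 5% FBS RPMI; 48 h compound, 37 degrees C; CellTiter-Glo luminescence; curve fitting and curve-class assignment.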
# * = called active by the depositor; i = inactive; ? = inconclusive; · = no result shown. Compounds with a hit are over-represented: about 8% of the library has one in this group of screens. The call rests on the fitted dose curve; in most records, active means well fitted curve in the direction sought with a large enough effect; inconclusive means small, poorly fitted or top-dose-only effect, or another doubt; inactive means no such curve, though single readings can be large; an effect the other way counts as inactive or inconclusive. Potency means the concentration at half of the fitted maximal effect.
SMILES,KB-3-1 tox,KB-V1 MDR tox,MCF10A rereplic,SW480 rereplic,HT1080 IDH1KD tx,HT1080NT lethal
CCOC(=O)N1CCN(c2c(NCc3ccc(Cl)cc3)c(=O)c2=O)CC1,10µM*,i,10µM*,6.5µM*,5.8µM*,?
CCOC(=O)Nc1ccc(N2CCOCC2)c(S(=O)(=O)Nc2ccc(Cl)cc2)c1,i,?,?,21µM*,?,?
COCCN(C(=O)c1ccc2ccccc2c1)c1c(N)n(Cc2ccccc2)c(=O)[nH]c1=O,?,i,14%,-10%,3%,-16%
CCCc1ccc(OCc2ccc(C(=O)N3CCN(c4ccccn4)CC3)o2)c(OC)c1,i,3.7µM*,9.2µM*,12%,?,?
CN1CCc2c(sc3nc(SCC(N)=O)n(-c4ccccc4)c(=O)c23)C1,i,i,16%,2%,-2%,2%
CCCCCCCC(=O)NNC(=O)CC(=O)Nc1ccccc1C(=O)O,i,i,-6%,-5%,0%,2%
O=c1c2ccccc2n2c(-c3ccccc3O)nnc2n1Cc1ccc(F)cc1,i,i,·,·,·,·
O=C(NCc1ccc2c(c1)OCO2)c1ccc(CS(=O)(=O)c2cccc(C(F)(F)F)c2)o1,i,18µM*,4%,0%,13%,3%
O=c1n2c(c(O)n1C1CCCCC1)C(c1ccccc1)=Nc1ccccc1C2,i,16µM*,·,·,10%,-1%
COc1ccc([N+](=O)[O-])cc1Nc1c2ccccc2nc2ccccc12,?,i,2.9µM*,?,5.2µM*,5.2µM*
COc1ccc(NC(=O)c2ccc(N(C)S(C)(=O)=O)cc2)cc1OC,i,?,2%,-3%,-8%,-14%
Cc1ccc(S(=O)(=O)c2cn(C)c3cc(N4CCCC4)c(F)cc3c2=O)c(C)c1,i,i,·,·,·,·
COc1ccc(CNC(=O)CSc2nc3c(oc4ccccc43)c(=O)n2CC2CCCO2)cc1 (stereo not drawn),i,i,15%,-2%,0%,-7%
COc1ccc(CNC(=O)Cn2cccc2C(=O)c2ccccc2)cc1,i,i,1%,7%,3%,6%
CCOC(=O)C(C)(C)N(Cc1cccc(C)c1)S(=O)(=O)c1ccc(Cl)c([N+](=O)[O-])c1,21µM*,i,5.2µM*,?,?,-11%
O=C(N/N=C/c1ccc(-c2ccc(Cl)c(C(=O)O)c2)o1)c1cc2c(ccc3ccccc32)o1,i,i,21µM*,?,-24%,-15%
COc1ccccc1NC(=O)c1cc2n(n1)C(C(F)(F)F)CC(c1ccc3c(c1)OCO3)N2 (stereo not drawn),i,i,?,-2%,-12%,-12%
CC(NC1=CC(=O)c2cccnc2C1=O)C(O)c1ccccc1 (stereo not drawn),8.2µM*,15µM*,3.7µM*,12µM*,6.5µM*,18µM*
Cc1ccc(C(=O)N/N=C\c2ccc(OC(=O)c3cccc(F)c3)cc2)cn1,i,i,-21%,-9%,9%,3%
CCn1nc(C)c(CN2CCCCC2C(=O)Nc2ccc(Oc3cccnc3)cc2)c1C (stereo not drawn),i,?,?,3%,6%,0%
Cc1ccc(Cl)cc1N1CCN(C(=O)C2CCN(S(C)(=O)=O)CC2)CC1,i,i,5%,22%,-6%,-2%
Cc1ccc(-n2cc(C(=O)c3ccc(N4CCN(C)CC4)cc3)nn2)cc1Cl,i,i,0.73µM*,-46%,2%,11%
Cc1cc2c(cc1C)-n1nnnc1C(N1CCN(CC(=O)N3CCCC3)CC1)C(=O)N2 (stereo not drawn),i,i,·,·,15%,22%

# Assay outcomes as filed in PubChem BioAssay.
